KCNQ2 block = blocks the rat KCNQ2 potassium channel. O88943. CHO-K1 KCNQ2, FluxOR thallium flux, 20 min; stronger effect = lower value. B-score at 10 µM. 310,000 tested, 1.1% active. AID 2156;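 active means fluorescence ratio B-score at most minus 3 library SDs, with starting brightness B-score within 2 library SDs, cut at about -5.5 in these data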
KCNQ2 pot = enhances the rat KCNQ2 potassium channel. CHO-K1 KCNQ2, FluxOR thallium flux fluorescence; stronger effect = higher value. B-score at 10 µM. 310,000 tested, 0.54% active. AID 2239;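 active means fluorescence ratio B-score at least 3 SD of library B-scores, with initial fluorescence B-score within 3 of them, cut at about 5.3 in these data; same plate scores as AID 2156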;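 further: B-score of peak minus minimum over baseline fluorescence ratio after K+ and Tl+ stimulus; positive B-score means potentiation of KCNQ2 with more thallium influx and brighter signal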
Kir21 conf inh = confirmation of mouse Kir2.1 potassium channel inhibitors | Tl flux remaining, % of negative control (stronger effect = lower value), % at 10 µM | Kir2.1-expressing cells, FluxOR thallium flux fluorescence; stronger effect = lower value | 2,300 tested, 41% active | AID 2032 | shares compounds with KCNQ2 pot;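 active means Primary-screen hit whose thallium flux fell at least 3 control SD below untreated wells in both duplicates, with normal baseline fluorescence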;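 further: 0% = blank wells without stimulus and 100% = stimulated no-compound controls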
Target sequence (P35561 whole entry, looked up): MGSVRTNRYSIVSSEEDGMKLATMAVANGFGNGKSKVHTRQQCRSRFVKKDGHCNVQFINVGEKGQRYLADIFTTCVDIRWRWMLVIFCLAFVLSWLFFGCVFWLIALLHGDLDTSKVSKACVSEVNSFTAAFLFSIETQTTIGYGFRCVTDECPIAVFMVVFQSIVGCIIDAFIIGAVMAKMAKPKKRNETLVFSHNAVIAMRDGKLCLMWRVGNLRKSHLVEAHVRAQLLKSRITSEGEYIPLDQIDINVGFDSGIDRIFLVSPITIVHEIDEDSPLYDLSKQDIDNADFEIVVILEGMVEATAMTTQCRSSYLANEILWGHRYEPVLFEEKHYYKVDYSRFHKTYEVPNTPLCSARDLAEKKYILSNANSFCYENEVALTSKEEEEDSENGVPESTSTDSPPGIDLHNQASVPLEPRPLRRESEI
HEK293 Tl flux = alters thallium flux in parental HEK293 cells, Kir2.1 counter-screen; FluxOR thallium flux fluorescence; 0% = unstimulated blank wells; shares compounds with KCNQ2 pot; 2,300 tested, 19% active; AID 2105; FluxOR signal as % of negative control (100 = no effect), % at 10 µM;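 active means dye signal at least 3 control SD above or below untreated wells in both duplicates, raw fluorescence within 3, either direction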;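 further: percent is based on the flux ratio of peak minus minimum fluorescence over baseline F0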
CHO-K1 ctr = counter-screen for KCNQ2 potentiators: effect in parental CHO-K1 cells | FluxOR thallium flux fluorescence; zero = vehicle mean+3SD, 100% = vehicle-minus-blank window | AID 2282 | activity increase over 3SD of controls, % at 10 µM | shares compounds with KCNQ2 pot | 1,200 tested, 43% active;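 active means signal rise of at least 3 SD above the untreated control mean, in both duplicate wells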;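 further: counter screen of KCNQ2 potentiator hits so any rise reflects channel-independent effects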
KCNQ1 sel pot = human KCNQ1 counter-target activity of KCNQ2 potentiators; activation over 3SD threshold, % at 10 µM; CHO KCNQ1 stable, FluxOR thallium flux fluorescence; beyond 3SD, as % of vehicle-control signal; AID 2283; shares compounds with KCNQ2 pot; 1,200 tested, 28% active;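 active means fluorescence ratio rise of at least 3 SD of vehicle wells above their mean, in both replicate wells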;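 further: 0% = vehicle mean plus 3 SD and 100% = vehicle minus unstimulated blank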
KCNQ2 pot conf = confirmation of rat KCNQ2 potassium channel potentiators; AID 2287; shares compounds with KCNQ2 pot; CHO-KCNQ2 cells, FluxOR thallium flux fluorescence; potentiation, less the hit threshold, % at 10 µM; 1,200 tested, 68% active;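 active means fluorescence ratio rising 3 SD or more over the vehicle control mean in both replicates, plus primary screen hit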;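 further: peak minus minimum thallium fluorescence divided by baseline after K/Tl stimulus; 0% = vehicle mean plus 3 SD and 100% = vehicle minus unstimulated blank difference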
Kir2-1 sel = tests whether KCNQ2 potentiators also affect mouse Kir2.1; shares compounds with KCNQ2 pot; HEK293 Kir2.1, FluxOR thallium flux fluorescence; AID 2345; 1,200 tested, 2% active; activity over 3SD threshold, % at 10 µM;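 active means fluorescence ratio rise of at least 3 SD above the vehicle-control mean, seen in both replicates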;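 further: 0% = vehicle mean plus 3 SD and 100% = vehicle minus no-stimulus blank window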
KCNQ2 W236L pot = KCNQ2 potentiators acting on retigabine-insensitive rat KCNQ2 W236L mutant; shares compounds with KCNQ2 pot; AID 2558; CHO KCNQ2-W236L, automated patch clamp current; 940 tested, 10% active; current increase over 3SD of negative controls (%), stronger effect = higher value, % at 25 µM;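 active means current increase at least 3 SD of the untreated controls above them in both duplicate recordings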
The depositor's hits bear a star; i = inactive; . = not tested or not shown. An excerpt weighted towards active compounds, which were near 1.6% of everything screened.

SMILES	KCNQ2 block	KCNQ2 pot	Kir21 conf inh	HEK293 Tl flux	others
Cc1ccc(-c2cn(S(=O)(=O)c3cccc4nsnc34)nc2N)cc1	i	2.72	.	.
COc1ccc(CCN2C(=O)CC(N3CCN(S(=O)(=O)c4ccccc4)CC3)C2=O)cc1OC (centres undefined)	i	.	.	.
COCCN(C(=O)COC(=O)c1nc(Cl)ccc1Cl)c1c(N)n(Cc2ccccc2)c(=O)[nH]c1=O	i	.	.	.
O=C(O)Cc1ccc(O)c(O)c1	i	.	.	.
COc1ccc(NC(=O)c2nn(C34CC5CC(CC(C5)C3)C4)cc2[N+](=O)[O-])cc1	i	0.35	.	.
NC(=O)CSc1nnc(-c2ccccc2F)n1C1CC1	i	.	.	.
COc1ccccc1CCNC(=O)COc1cccc2c1OC(C)(C)C2	i	.	49.5%*	62.5%*
O=C(CN1CCN(Cc2ccccc2)CC1)N1CCCc2ccccc21	i	0.64	.	.
Cc1cccc(CSc2nnc(CCNC(=O)OC(C)(C)C)o2)c1	i	.	33.0%*	i
COc1cccc(NC(=O)NCCc2ccc(Cl)cc2)c1	i	.	.	.
CNC(=O)c1sccc1SCc1c(Cl)cccc1Cl	i	.	46.0%*	i
CC1=C(C(=O)OC2CCCCCC2)C(c2ccc(C)o2)C2=C(CCCC2=O)N1 (centres undefined)	i	0.82	.	.
CC(C)(C)OC(=O)NCCc1nnc(SCC(=O)c2ccc(Cl)cc2)o1	i	.	.	.
Cc1cccc(NS(=O)(=O)c2csc(C(N)=O)c2)c1C	i	0.87	.	.
O=C(N/N=C/c1cc(Br)cc(Br)c1O)c1ccncc1	i	2.09	.	.
CC1CCCC(n2c(=S)[nH]c3ccccc3c2=O)C1C (centres undefined)	i	11.4*	i	i	CHO-K1 ctr=-14.6;KCNQ1 sel pot=-19.2;KCNQ2 pot conf=6.8*;Kir2-1 sel=-27.4;KCNQ2 W236L pot=i
CCOc1cc(CNCCO)cc(Br)c1OCc1ccccc1Cl	-7.41*	-7.41	i	i
O=C(CCC1CCCC1)Nc1cccc(Cc2ccncc2)c1	i	6.32*	i	i	CHO-K1 ctr=93.5*;KCNQ1 sel pot=-5.9;KCNQ2 pot conf=-9.5;Kir2-1 sel=-29.9
C/C=C/c1ccc(OCC(O)CNCC(c2ccc(OC)cc2)N(C)C)c(OC)c1 (centres undefined)	i	.	.	.
CSCCC(NC(=O)c1ccco1)C(=O)Nc1ccc(C)cn1 (centres undefined)	i	0.48	.	.
COc1ccc(CNC(=O)COC(=O)c2ccc(OCc3c(C)noc3C)cc2)cc1OC	i	0.44	.	.
Cc1cc(-c2n[nH]c(=S)n2/N=C/C(Cl)=C/c2ccccc2)n[nH]1	i	.	.	.
NS(=O)(=O)c1ccc(N2C(=O)C(=O)/C(=C(/O)c3ccccc3)C2c2ccc(Cl)cc2)cc1 (centres undefined)	i	0.3	.	.
COc1ccc(OC)c(NC(=O)CSc2nnc(CNC(=O)c3cc(OC)c(OC)c(OC)c3)o2)c1	i	0.85	.	.
COc1ccc(Br)cc1CN(C)CC(O)COc1ccc(Br)cc1 (centres undefined)	-6.34*	-6.34	69.5%*	i
O=C(NC(=S)Nc1ccccc1N1CCCCC1)c1ccco1	i	3.69	.	.
COc1ccccc1NC(=O)c1c(N=Cc2ccccc2O)cnn1C	i	11.6*	i	i	CHO-K1 ctr=46.6*;KCNQ1 sel pot=64.1*;KCNQ2 pot conf=-12.1;Kir2-1 sel=-28.4
COc1ccc(NC2CCCN(C(=O)c3cc4ncccn4n3)C2)cc1 (centres undefined)	i	0.01	.	.
CN1CCN(CC#CCn2c3ccccc3c3ccccc32)CC1	i	.	31.5%*	i
c1ccc(Nc2nc(NCc3ccco3)c3ccccc3n2)cc1	i	.	.	.

Assay outcomes (PubChem BioAssay)
